Rows were chosen to be rich in hits. Some 19% of all compounds tested hit in one or more screens of this group.
ELG1 repair inh: qHTS screen for small molecules that inhibit ELG1-dependent DNA repair in human embryonic kidney (HEK293T) cells expressing luciferase-tagged ELG1 | actives 2.3% (n = 330,000) | Potency, µM (highest dose often 46.1 µM), hits mostly inhibitors | AID 504467, 2011 | HEK293T ELG1-luciferase reporter, luminescence, 16 h; DNA damage induced by 5-fluorouridine; note: nearly all actives have a fitted effect of over 55% in size
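5-Fluorouridine DNA damage + compound/DMSO, 2,000 cells/well, 16 h, 37 °C/5% CO2. ONE-Glo, 30 min RT, luminescence. Readout = decrease in reporter signal.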
HT1080NT lethal: qHTS for induction of synthetic lethality in tumor cells producing 2HG: qHTS for the HT-1080-NT fibrosarcoma cell line | AID 686970, 2013 | actives 1.6% (n = 360,000) | HT-1080-NT fibrosarcoma viability, CellTiter-Glo ATP luminescence, 48 h | Potency, µM (highest dose often 46.1 µM), actives largely listed as cytotoxic;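 note: NT is the 2HG producing partner of a matched IDH1 knockdown line; nearly all actives have a fitted effect of over 55% in size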
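Compounds were tested in concentration-response format on HT-1080-NT cells for 48 hours at 37 degrees C. Cell viability came from CellTiter-Glo luminescence; curves were classified by r2, response magnitude and activity.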
DT40 TDP1 CPT: qHTS for Inhibitors of human tyrosyl-DNA phosphodiesterase 1 (TDP1): qHTS in cells in presence of CPT; chicken DT40 Tdp1-/-;hTDP1 cells + 20 nM CPT, ATP luminescence, 48 h; Potency, µM (titrated, usually from 46.2 µM), hits mostly inhibitors; actives 12% (n = 420,000); AID 686979, 2013; note: nearly all actives have a fitted effect of over 55% in size
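Cell growth measured by CellTiter-Glo luminescence after a minimum 48 h, 37 C compound exposure with 20 nM CPT in Tdp1-knockout DT40 cells stably expressing hTDP1, seeded 400/well; qHTS titration format.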
IL1B secr inh: qHTS for Inhibitors of Inflammasome Signaling: IL-1-beta AlphaLISA Primary Screen; THP-1 LPS/ATP IL-1B secretion, AlphaLISA, 16 h; stronger effect = lower value; activity change, % at 57.5 µM; actives 4.7% (n = 360,000); AID 743279, 2014; in the data active = activity change below about -50%; inconclusive = mostly about -30% to -49%
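THP-1 cells pretreated 1 hr with compounds (up to 57.5 uM final), then stimulated with LPS (250 ng/mL final) plus ATP (1.25 mM final); secreted IL-1B measured by AlphaLISA after 16 hr, decreased signal indicating inhibition.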
DT40 TDP1 no CPT: qHTS for Inhibitors of human tyrosyl-DNA phosphodiesterase 1 (TDP1): qHTS in cells in absence of CPT | DT40 Tdp1-/- hTDP1 cells, no CPT, ATP luminescence, 48 h | Potency, µM (titrated, usually from 46.2 µM), usual class: inhibitors | actives 15% (n = 420,000) | AID 686978, 2013; note: nearly all actives have a fitted effect of over 55% in size
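Stably hTDP1-transfected Tdp1-null chicken DT40 cells were treated with library compounds minus camptothecin and grown for at least 48 hr at 37 °C, after which cellular ATP was quantified by luminescence.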
HT1080 IDH1KD tx: qHTS for induction of synthetic lethality in tumor cells producing 2HG: qHTS for the HT-1080-IDH1KD cell line | HT-1080 IDH1 knockdown viability, ATP luminescence, 48 h | Potency, µM (top dose mostly 46.1 µM), hits mostly cytotoxic | actives 2% (n = 360,000)
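IDH1KD HT-1080 cells, 750/well, RPMI + 5% FBS; compound pinned after 2 h settling; 48 h, 37 °C; CellTiter-Glo luminescence; % activity normalised to DMSO and no-cell wells; curves fitted, classed by r2 and efficacy.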
Of the large screens only hits and unclear results are named; the others gave an inactive call. Unless noted, calls come from the whole dose curve; as a rule, active = well fitted curve in the direction sought with a large enough effect; inconclusive = small, poorly fitted or top-dose-only effect, or another doubt; inactive = no such curve, though single readings can be large; an effect the other way counts as inactive or inconclusive.

CCN1C(=O)[C@H]2[C@@H](c3ccc(C)cc3)N[C@]3(CCCN(Cc4ccc(C(F)(F)F)cc4)C3=O)[C@H]2C1=O	DT40 TDP1 CPT 13µM, DT40 TDP1 no CPT 10.3µM (no result: ELG1 repair inh)
O=C(Nc1ccc(F)cc1)c1cccnc1Oc1ccccc1	none
CC(=O)c1ccc(N2CCN(c3ncnc4onc(-c5ccc(Cl)cc5)c34)CC2)cc1	DT40 TDP1 CPT 23µM, DT40 TDP1 no CPT 16µM (no result: ELG1 repair inh, HT1080NT lethal, IL1B secr inh, HT1080 IDH1KD tx)
COc1ccc(C2CC(c3ccc(C)cc3)=NN2C(=O)c2ccccc2)cc1 (stereo not given)	HT1080NT lethal inconclusive, DT40 TDP1 CPT 20.6µM, IL1B secr inh inconclusive, DT40 TDP1 no CPT 14.6µM, HT1080 IDH1KD tx inconclusive
CCOc1ccc(CCNC(=O)c2ccc(C)c(S(=O)(=O)N3CCOCC3)c2)cc1OCC	DT40 TDP1 CPT inconclusive, DT40 TDP1 no CPT inconclusive (no result: ELG1 repair inh)
CC(C)NCCCCOc1cccc(Br)c1	DT40 TDP1 CPT inconclusive, DT40 TDP1 no CPT 23µM
CCCCn1c(N)c(N(CC(C)C)C(=O)c2ccc(OC)c(S(=O)(=O)N3CCOCC3)c2)c(=O)[nH]c1=O	none (no result: ELG1 repair inh)
CC(c1ccon1)N(C)C(=O)c1cccc(OC2CCN(S(C)(=O)=O)CC2)c1 (stereo not given)	none (no result: ELG1 repair inh)
CC(C)CNC(=O)COC(=O)c1cc(S(=O)(=O)N2CCCCC2)ccc1N1CCOCC1	none
CCN1CCN(c2nc(N)c([N+](=O)[O-])c(Nc3ccc(C)c(C)c3)n2)CC1	DT40 TDP1 CPT inconclusive, DT40 TDP1 no CPT 16.4µM
CCOC(=O)c1c(C2COc3ccccc3O2)csc1NC(=O)c1ccco1 (stereo not given)	ELG1 repair inh inconclusive, DT40 TDP1 CPT 14.1µM, IL1B secr inh -54.1, DT40 TDP1 no CPT 11.2µM
CC1CC(C)CN(c2nc(NCc3ccco3)nc(N)c2[N+](=O)[O-])C1 (stereo not given)	ELG1 repair inh inconclusive, DT40 TDP1 CPT 16.4µM, DT40 TDP1 no CPT 14.6µM
CC(NC(=O)c1cc2ccccn2n1)c1ccccc1 (stereo not given)	none (no result: ELG1 repair inh, HT1080NT lethal, IL1B secr inh, HT1080 IDH1KD tx)
CCOc1ccccc1NC(=O)C(NCC1(N2CCCCC2)CCCCC1)c1ccccc1 (stereo not given)	ELG1 repair inh inconclusive, DT40 TDP1 CPT inconclusive, IL1B secr inh inconclusive, DT40 TDP1 no CPT 16µM
CN(C)c1cccc(C(=O)OCC(=O)N(C)c2ccccc2)c1	none
Cc1c(C(=O)NCc2ccc(C(F)(F)F)cc2)sc(=O)n1Cc1ccc(S(=O)(=O)N(C)C)cc1	DT40 TDP1 CPT 23.1µM, DT40 TDP1 no CPT 23.1µM (no result: ELG1 repair inh)
COc1ccccc1NS(=O)(=O)c1cccc(C(=O)N/N=C/c2cn(-c3ccccc3)nc2-c2ccccc2)c1	ELG1 repair inh inconclusive, HT1080NT lethal inconclusive, DT40 TDP1 CPT inconclusive, DT40 TDP1 no CPT inconclusive
Cc1ccc(-n2ncc(C(=O)Nc3ccc4c(c3)OCO4)c2C2CCN(C(=O)OC(C)(C)C)CC2)c(C)c1	DT40 TDP1 CPT inconclusive, DT40 TDP1 no CPT 29.1µM (no result: ELG1 repair inh, HT1080NT lethal, IL1B secr inh, HT1080 IDH1KD tx)
COc1cc(CN2C[C@@H](CO)O[C@@H](n3cnc4c(NCc5ccncc5)ncnc43)C2)cc(OC)c1OC	none (no result: ELG1 repair inh)
COc1ccc(S(=O)(=O)N2CCN(CC(=O)Nc3cc(C(F)(F)F)ccc3Cl)CC2)cc1	DT40 TDP1 CPT inconclusive, DT40 TDP1 no CPT 10µM
Cc1cccc(-n2c(SCC(=O)c3ccccc3)nnc2-c2ccc(Br)cc2)c1	DT40 TDP1 CPT 16µM, DT40 TDP1 no CPT 18µM (no result: ELG1 repair inh, HT1080NT lethal, IL1B secr inh, HT1080 IDH1KD tx)
COc1ccccc1CCNC(=O)C1CC(=O)N(c2ccccc2F)C1 (stereo not given)	none (no result: ELG1 repair inh)
OCC[C@@H]1C[C@@H](O)[C@H](O)[C@@]2(CCc3ccccc3CO2)O1	none
O=C(NCCC(F)(F)F)C1Cc2c(-c3ccc(Cl)cc3)ccnc2O1 (stereo not given)	DT40 TDP1 CPT inconclusive, DT40 TDP1 no CPT inconclusive (no result: ELG1 repair inh)
CCOc1cc(/C=C2\CN(C)C/C(=C\c3ccc(O)c(OCC)c3)C2=O)ccc1O	ELG1 repair inh 23µM, HT1080NT lethal 4.1µM, DT40 TDP1 CPT 5.2µM, IL1B secr inh -105, DT40 TDP1 no CPT 2.3µM, HT1080 IDH1KD tx 4.6µM
Cc1cc(C(=O)CSc2nnc(CCC(N)=O)n2C)c(C)n1C1CC1	none
O=C(Nc1ccc([N+](=O)[O-])cc1)Nc1ccc(N2CCOCC2)c2nonc12	DT40 TDP1 CPT 21µM, IL1B secr inh inconclusive, DT40 TDP1 no CPT 23µM
